Screening data: PubChem BioAssay, National Center for Advancing Translational Sciences (NCATS)
Hits are enriched below; roughly 5.4% of the tested compounds scored in any of these assays.
CtBP-E1A inh: CtBP/E1A binding inhibition; AlphaScreen GST-E1A/His-CtBP binding, 1536-well; hits give low values; AID 651724; 0.49% of 340,000 active; activity change, % (test concentration not listed); in the data active = activity change below about -65%; inconclusive = mostly about -30% to -63%; note: % is set by controls: 0 for no effect and ±100 for the full control effect
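GST-E1A and His-tagged CtBP (125 nM each as 5X stock) were preincubated with pin-transferred compound for 2 h at 37 °C in the dark, then glutathione donor and nickel acceptor beads were added for 1 h before AlphaScreen reading.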
p53 reactivator: mutant p53 re-activation in reporter cells; 0.063% of 320,000 active; H1299 p53-A138V BP100-luciferase reporter, luminescence, 24 h; Potency, µM (doses to about 92.2 µM), for inactives: at the top dose activity change, positive = activation, hits mostly activators; note: potency is the fitted concentration of half-maximal effect; % of control where 0% means no effect; nearly all actives have a fitted effect of over 45% in size
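p53-null H1299 cells stably carrying temperature-sensitive p53-A138V and a BP100-luciferase reporter were pinned with compounds (4-point, 1:5 series) and held 24 hrs at 37 deg C. Luminescence was read 10 min after detection reagent.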
Six1-Eya2 blk: blocks human Six1 binding to Eya2; AlphaScreen GST-Six1/His-Eya2 binding, biochemical; hits give low values; activity change, % (no concentration beside the values); 0.56% of 360,000 active; in the data active = activity change below about -65%; inconclusive = mostly about -30% to -63%; note: % is set by controls: 0 for no effect and ±100 for the full control effect
Target sequence (O00167 whole entry, looked up): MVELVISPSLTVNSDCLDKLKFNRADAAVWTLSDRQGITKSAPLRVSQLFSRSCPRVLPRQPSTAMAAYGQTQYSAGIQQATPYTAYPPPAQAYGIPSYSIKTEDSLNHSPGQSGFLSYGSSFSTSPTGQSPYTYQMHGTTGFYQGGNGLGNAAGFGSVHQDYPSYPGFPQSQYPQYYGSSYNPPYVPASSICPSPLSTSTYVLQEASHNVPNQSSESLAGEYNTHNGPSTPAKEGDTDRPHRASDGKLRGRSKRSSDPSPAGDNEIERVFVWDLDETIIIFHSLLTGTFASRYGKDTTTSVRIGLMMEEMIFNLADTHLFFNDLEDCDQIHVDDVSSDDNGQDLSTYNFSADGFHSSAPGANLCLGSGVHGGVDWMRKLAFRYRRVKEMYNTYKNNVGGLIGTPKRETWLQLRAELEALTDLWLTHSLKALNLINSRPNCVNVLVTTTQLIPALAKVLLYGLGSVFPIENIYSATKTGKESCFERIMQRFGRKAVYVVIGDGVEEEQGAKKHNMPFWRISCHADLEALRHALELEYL
Target sequence (Q15475 whole entry, looked up): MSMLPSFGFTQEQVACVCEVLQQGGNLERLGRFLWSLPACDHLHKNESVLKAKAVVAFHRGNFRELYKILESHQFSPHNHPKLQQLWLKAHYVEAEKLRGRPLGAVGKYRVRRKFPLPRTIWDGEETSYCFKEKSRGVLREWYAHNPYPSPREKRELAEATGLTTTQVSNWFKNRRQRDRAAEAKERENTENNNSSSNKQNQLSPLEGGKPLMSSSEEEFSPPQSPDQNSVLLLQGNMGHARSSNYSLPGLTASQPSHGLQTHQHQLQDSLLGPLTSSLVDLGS
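AlphaScreen with GST-Six1 and His-Eya2 (5X mix: 250 nM and 500 nM), glutathione donor and nickel acceptor beads; buffer 50 mM Tris pH 8.0, 300 mM NaCl, 1 mM TCEP; 1 h at 37 C in the dark.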
VP16 counter: counter-screen for ROR gamma inhibitors: Gal4-VP16 reporter | Drosophila S2 Gal4-VP16 UAS-luciferase, luminescence, 20 h | AID 2546 | Potency, µM (titrated, usually from 53.6 µM), without a hit: at the top dose activity, negative = inhibition, usual class: inhibitors | 3.5% of 310,000 active;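 note: Gal4-VP16 expression switched on by copper sulfate through the metallothionein promoter; potency is the fitted concentration of half-maximal effect; % is set by controls: 0 for no effect and ±100 for the full control effect; nearly all actives have a fitted effect of over 50% in size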
RORgamma inh: blocks mouse ROR gamma transcriptional activity; Potency, µM (doses to about 53.6 µM), inactives show at the top dose activity change, negative = inhibition, most hits filed as inhibitors; 5.4% of 310,000 active; AID 2551; Drosophila S2 Gal4-RORgamma UAS-luciferase reporter, 20 h; note: potency is the fitted concentration of half-maximal effect; % is set by controls: 0 for no effect and ±100 for the full control effect; nearly all actives have a fitted effect of over 60% in size
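Read-out: Photinus luciferase luminescence; inhibitors lower reporter signal. Insect Schneider cells with Gal4-ROR gamma fusion under metallothionein promoter, UAS reporter; 700 uM final copper sulfate induction, 20 hr, ambient temperature.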
Active calls of the source: *; [ ] = another dose, or the depositor's remark. Unless noted, calls come from the whole dose curve; as a rule, active = well fitted curve in the direction sought with a large enough effect; inconclusive = small, poorly fitted or top-dose-only effect, or another doubt; inactive = no such curve, though single readings can be large; an effect the other way counts as inactive or inconclusive.

Results for CC(C)OCCCn1c(-c2ccc(Br)cc2)c[nH]c1=S ?
CtBP-E1A inh: -27.9; p53 reactivator: 2.1%; Six1-Eya2 blk: -2.0; VP16 counter: 2.82µM*; RORgamma inh: 1µM*

Results for Cc1ccc(CNC(=S)Nc2ccc(C)c([N+](=O)[O-])c2)cc1 ?
CtBP-E1A inh: -5.7; p53 reactivator: 10.2%; Six1-Eya2 blk: 0.1; VP16 counter: 3.55µM*; RORgamma inh: 6.31µM*

Results for Cc1ccc(OCC(=O)NC2=NCCS2)cc1 ?
CtBP-E1A inh: -8.6; p53 reactivator: 18.6%; Six1-Eya2 blk: -1.5; VP16 counter: 0.0%; RORgamma inh: 4.7%

How did Cc1sc2ncnc(NCC(C)(C)N3CCOCC3)c2c1C do in these assays?
CtBP-E1A inh: 8.3; p53 reactivator: 1.2%; Six1-Eya2 blk: 3.5; VP16 counter: 17.8µM*; RORgamma inh: inconclusive

How did C/C(=N\NC(=S)Nc1cccc(C)c1)c1ccco1 do in these assays?
CtBP-E1A inh: -16.7; p53 reactivator: -3.5%; Six1-Eya2 blk: -18.0; VP16 counter: -27.1%; RORgamma inh: inconclusive

What do the screens show for `Cc1cc(O)cc(O)c1C=NCc1ccco1`?
CtBP-E1A inh: -9.7; p53 reactivator: inconclusive; Six1-Eya2 blk: -6.0; VP16 counter: 5.62µM*; RORgamma inh: inconclusive

What do the screens show for `NC(=O)c1c(N)[nH]c(C(=O)c2ccccc2)c1-c1ccncc1`?
CtBP-E1A inh: 1.0; Six1-Eya2 blk: 1.0

How did Oc1cccc(/C=N/n2c(C3CCCCC3)n[nH]c2=S)c1 do in these assays?
CtBP-E1A inh: -6.3; p53 reactivator: 1.4%; Six1-Eya2 blk: -8.3; VP16 counter: -3.6%; RORgamma inh: inconclusive

What do the screens show for `COc1ccc(-c2n[nH]c(=S)n2C2CCCCC2)cc1`?
CtBP-E1A inh: -2.0; p53 reactivator: -3.7%; Six1-Eya2 blk: -2.2; VP16 counter: 7.08µM*; RORgamma inh: 3.16µM*

What do the screens show for `Cn1c(SCc2ccc([N+](=O)[O-])cc2)nnc1-c1cccnc1`?
CtBP-E1A inh: 5.3; p53 reactivator: 10.9%; Six1-Eya2 blk: -1.2; VP16 counter: 4.9%; RORgamma inh: 14.3%

How did CCCOc1ccc(Cc2c(O)nc(SC)[nH]c2=O)cc1 do in these assays?
CtBP-E1A inh: -12.3; p53 reactivator: 6.4%; Six1-Eya2 blk: 4.9; VP16 counter: -8.4%; RORgamma inh: 6.4%

How did COc1ccc(N(CC(=O)Nc2cc([N+](=O)[O-])ccc2C)S(C)(=O)=O)cc1OC do in these assays?
CtBP-E1A inh: 1.2; p53 reactivator: 2.5%; Six1-Eya2 blk: 12.6; VP16 counter: -5.2%; RORgamma inh: 13.2%

How did C=C(C)CNC(=S)N1CCN(C(c2ccccc2)c2ccccc2)CC1 do in these assays?
CtBP-E1A inh: -15.2; p53 reactivator: 6.0%; Six1-Eya2 blk: 7.6; VP16 counter: inconclusive; RORgamma inh: inconclusive

Results for COc1ccc(C2CC(=O)N(CC(=O)NCC3CCCO3)c3ccccc3S2)cc1OC (stereo not drawn) ?
CtBP-E1A inh: 1.0; p53 reactivator: -3.9%; Six1-Eya2 blk: 3.6; VP16 counter: 10.0%; RORgamma inh: 12.2%

What do the screens show for `Cc1cc(C(=O)Nc2cccc3c2O[C@@H](CN(C)S(C)(=O)=O)[C@H](C)CN([C@@H](C)CO)C3=O)n(C)n1`?
CtBP-E1A inh: 9.8; p53 reactivator: 4.1%; Six1-Eya2 blk: -2.1

What do the screens show for `NC(=S)N/N=C/c1coc2cc(Br)ccc2c1=O`?
CtBP-E1A inh: 7.7; p53 reactivator: 2.4%; Six1-Eya2 blk: -6.1; VP16 counter: 6.5%; RORgamma inh: -4.9%

How did O=C(NNC(=S)NC(=O)c1cccnc1)c1ccc(Cl)cc1 do in these assays?
CtBP-E1A inh: -1.5; p53 reactivator: 7.5%; Six1-Eya2 blk: -0.1; VP16 counter: inconclusive; RORgamma inh: 10µM*

How did CCOC(=O)c1c2c3c(c(Cl)ccc3[nH]c1=O)C(=O)c1ccccc1-2 do in these assays?
CtBP-E1A inh: -89.1*; p53 reactivator: 1.9%; Six1-Eya2 blk: -76.4*; VP16 counter: -15.7%; RORgamma inh: 32.6%

What do the screens show for `FC(F)Oc1ccc(NC(=S)NCc2ccccc2)cc1`?
CtBP-E1A inh: 0.4; p53 reactivator: 2.4%; Six1-Eya2 blk: 3.0; VP16 counter: inconclusive; RORgamma inh: 12.6µM*

How did O=C(Nc1nnc(-c2cccs2)o1)c1ccco1 do in these assays?
CtBP-E1A inh: -8.8; p53 reactivator: 1.0%; Six1-Eya2 blk: -18.5; VP16 counter: 6.31µM*; RORgamma inh: 2.51µM*
